# Source: paper PMC8384837, “Expanding the binding specificity for RNA recognition by a PUF domain”
# What was measured:
# Assay in all cases: yeast three-hybrid, YBZ-1, SC-Leu-His + 0.5 mM 3-AT, 4 days
# Conditions in all cases: tags: N-Gal4 AD-HA kept; label: inside an RPR1-promoter hybrid RNA with tandem MS2 sites; ssRNA
# PUM1 PUF domain R4-GFW = PUM1 PUF domain R4-GFW (Homo sapiens, UniProt Q14671 828-1176, N971G;H972F;Q975W)
# Outline: (§1)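 The interaction score is the logarithmic change in variant frequency from input to selection. It uses log2, with a pseudocount of 1 for absent variants, and frequencies came from PCR-amplified, Illumina-sequenced repeat regions. The libraries were Pumilio-1 PUF domains randomized at the three base-contacting residues per repeat, co-expressed with matching RNA elements in strain YBZ-1 (LexA–MS2 coat fusion, HIS3 reporter). Plating lasted four days on SC-Leu (input) or SC-Leu-His + 0.5 mM 3-AT (selection).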
# PUM1 PUF domain R5-QLS = PUM1 PUF domain R5-QLS (Homo sapiens, UniProt Q14671 828-1176, C1007Q;R1008L;Q1011S)
# Outline: as §1
# PUM1 PUF domain R4-RMT = PUM1 PUF domain R4-RMT (Homo sapiens, UniProt Q14671 828-1176, N971R;H972M;Q975T)
# Outline: as §1
# PUM1 PUF domain R6-RWC = target: T1, PUM1 PUF domain R6-RWC (Homo sapiens, UniProt Q14671 828-1176, N1043R;Y1044W;Q1047C)
# T1 sequence: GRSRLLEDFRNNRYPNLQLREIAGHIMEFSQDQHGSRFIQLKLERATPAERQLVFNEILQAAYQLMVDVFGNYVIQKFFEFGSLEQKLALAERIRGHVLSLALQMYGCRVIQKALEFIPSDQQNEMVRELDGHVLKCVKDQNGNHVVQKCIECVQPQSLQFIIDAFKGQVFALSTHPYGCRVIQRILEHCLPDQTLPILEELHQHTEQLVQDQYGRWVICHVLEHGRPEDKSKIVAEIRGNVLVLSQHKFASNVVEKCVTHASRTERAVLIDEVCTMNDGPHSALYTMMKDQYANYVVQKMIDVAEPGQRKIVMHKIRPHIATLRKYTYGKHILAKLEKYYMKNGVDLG
# Outline: as §1
# PUM1 PUF domain R4-FGR = PUM1 PUF domain R4-FGR (Homo sapiens, UniProt Q14671 828-1176, N971F;H972G;Q975R)
# Outline: as §1
# PUM1 PUF domain R1-LRR = PUM1 PUF domain R1-LRR (Homo sapiens, UniProt Q14671 828-1176, S863L;Q867R)
# Outline: as §1
# PUM1 PUF domain R1-SVR = PUM1 PUF domain R1-SVR (Homo sapiens, UniProt Q14671 828-1176, R864V;Q867R)
# Outline: as §1
# PUM1 PUF domain R5-NKR = PUM1 PUF domain R5-NKR (Homo sapiens, UniProt Q14671 828-1176, C1007N;R1008K;Q1011R)
# Outline: as §1
# PUM1 PUF domain R5-NKR, sequence (Q14671 828-1176 C1007N/R1008K/Q1011R): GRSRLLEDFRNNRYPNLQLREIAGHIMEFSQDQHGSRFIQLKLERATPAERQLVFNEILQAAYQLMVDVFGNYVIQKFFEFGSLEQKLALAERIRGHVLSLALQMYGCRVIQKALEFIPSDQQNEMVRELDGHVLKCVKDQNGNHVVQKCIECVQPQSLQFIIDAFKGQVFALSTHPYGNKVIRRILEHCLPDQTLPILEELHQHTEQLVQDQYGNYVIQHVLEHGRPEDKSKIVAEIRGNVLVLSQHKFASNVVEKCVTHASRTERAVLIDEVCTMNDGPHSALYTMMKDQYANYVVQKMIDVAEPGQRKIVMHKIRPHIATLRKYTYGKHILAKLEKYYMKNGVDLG
sequence,measurement,setting,value
GGCUAGAACUAGUGGAUCCCCCGGCGCCCGGCGGCUCGAGCCCGGGUAAGUGUAAAUAGUCUGCAUGCCGCCGGGCGCCAUGCCUGCAGGUCGACUCUAGAAAACAUG,binding signal,PUM1 PUF domain R4-GFW,4.78 log2 enrichment (interaction score)
same,binding signal,PUM1 PUF domain R5-QLS,0.83 log2 enrichment (interaction score)
same,binding signal,PUM1 PUF domain R4-RMT,3.47 log2 enrichment (interaction score)
same,binding signal,PUM1 PUF domain R6-RWC,4.89 log2 enrichment (interaction score)
GGCUAGAACUAGUGGAUCCCCCGGCGCCCGGCGGCUCGAGCCCGGGUAAGUGUAUAUAGUCUGCAUGCCGCCGGGCGCCAUGCCUGCAGGUCGACUCUAGAAAACAUG,binding signal,PUM1 PUF domain R4-GFW,4.86 log2 enrichment (interaction score)
same,binding signal,PUM1 PUF domain R4-FGR,2.32 log2 enrichment (interaction score)
GGCUAGAACUAGUGGAUCCCCCGGCGCCCGGCGGCUCGAGCCCGGGUAAGUGUAAAUUGUCUGCAUGCCGCCGGGCGCCAUGCCUGCAGGUCGACUCUAGAAAACAUG,binding signal,PUM1 PUF domain R1-LRR,2.97 log2 enrichment (interaction score)
GGCUAGAACUAGUGGAUCCCCCGGCGCCCGGCGGCUCGAGCCCGGGUAAGUGUAAAUCGUCUGCAUGCCGCCGGGCGCCAUGCCUGCAGGUCGACUCUAGAAAACAUG,binding signal,PUM1 PUF domain R1-LRR,2.97 log2 enrichment (interaction score)
same,binding signal,PUM1 PUF domain R1-SVR,3.35 log2 enrichment (interaction score)
GGCUAGAACUAGUGGAUCCCCCGGCGCCCGGCGGCUCGAGCCCGGGUAAGUGUUAAUAGUCUGCAUGCCGCCGGGCGCCAUGCCUGCAGGUCGACUCUAGAAAACAUG,binding signal,PUM1 PUF domain R5-NKR,5.24 log2 enrichment (interaction score)
GGCUAGAACUAGUGGAUCCCCCGGCGCCCGGCGGCUCGAGCCCGGGUAAGUGUACAUAGUCUGCAUGCCGCCGGGCGCCAUGCCUGCAGGUCGACUCUAGAAAACAUG,binding signal,PUM1 PUF domain R4-FGR,2.88 log2 enrichment (interaction score)
GGCUAGAACUAGUGGAUCCCCCGGCGCCCGGCGGCUCGAGCCCGGGUAAGUGUGAAUAGUCUGCAUGCCGCCGGGCGCCAUGCCUGCAGGUCGACUCUAGAAAACAUG,binding signal,PUM1 PUF domain R5-QLS,2.16 log2 enrichment (interaction score)
